Measured values published in PubChem BioAssay (NCI).
The panel holds about 83,000 compounds, 20% with a hit somewhere; the sample as a whole holds those more often.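 Treatment: one concentration, 48 hours, 96-well format. Scoring: percent growth, with anything below 10 considered active.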 Active and inactive are the calls of the source.

system: NCI-H322M lung; test: NCI-60 one-dose screen, 48 h (100 = growth as untreated, 0 = no growth, -100 = all killed); conditions: 10 µM unless noted

SMILES | growth
O=C(Nc1ccccn1)[C@H](O)[C@@H](O)C(=O)N1CCOCC1 | 115% (inactive)
CC(C)(C)N1CC(OC(N)=O)C1 | 98.6% (inactive)
O=C(NC1CCOCC1)c1ccc2c(c1)CN(c1ncc(Cc3cccc(-n4cccn4)c3)s1)CC2 | 87.8% (inactive)
CN1C[C@@H](c2ccc(Cl)cc2)[C@]2(NC(=S)N(c3ccc(F)c(Cl)c3)C2=O)[C@@]12C(=O)NC1C=CC(Cl)=C[C@H]12 (some centres undefined) | 74.6% (inactive)
CCCN1CCN(c2ccc3nc(-c4ccc5nc(-c6ccc(OCC)c(OCC)c6)[nH]c5c4)[nH]c3c2)CC1 | -18.7% (active)
NC(=S)c1csc(CCNC(=O)c2ccccc2)n1 | 108% (inactive)
CCN(CCO)CC(=O)c1cc(Cl)cc(Cl)c1Cl | 101% (inactive)
C=CC(=O)Nc1cccc(C)c1Nc1cc(-c2cccnc2Cc2c(C)c(OC)cc(OC)c2C)ncn1 | 50.7% (inactive)
N#Cc1c(NC(=O)c2ccccc2I)sc2c1CCCC2 | 88.5% (inactive)
C#CC[C@H](N)C(=O)O | 97.8% [20 µM] (inactive)
COc1ccc(-n2ncn(CCCCCCn3cnn(-c4ccc(OC)cc4)c3=O)c2=O)cc1 | 88.4% (inactive)
CC(C)OC(=O)OCOP(=O)(OCOC(=O)OC(C)C)C1CCCN(O)C1=O (centres undefined) | 32.8% (inactive)
O=C(/C=C/C12c3ccccc3C(c3ccccc31)C1C(=O)N(c3ccc(Cl)cc3)C(=O)C12)c1ccccn1 (centres undefined) | 11.3% (inactive)
Cc1ccc(S(=O)(=O)N(CC[C@@H]2C[C@H]2c2cc3ccccc3o2)C(=O)NC2CCCCC2)cc1 | 108% (inactive)
